# Results: PubChem BioAssay AID455 (Sanford-Burnham Center for Chemical Genomics, 2006)
# Hit rate of the full screen: of about 10,000 compounds, about 20 (0.2%) were called active.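 The calls were made as follows: active = a compound raising TNF-alpha-driven VCAM-1 surface staining, with its hit status upheld on visual or statistical review; inactive = the rest, including hits rejected on review.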 This excerpt belongs to a sample that is enriched for actives.
# Experiment: boosters of cytokine-driven VCAM-1 levels – cell-based, plate reader, pooled HUVEC, TNFa stimulus (AID 455);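 as to augmentation: 0% = TNFa plus DMSO wells and 100% = a visually confirmed top hit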
# Conditions: HUVEC TNFa-induced VCAM-1 immunofluorescence; active compounds read high, 100% set by best visually verified hit,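 tested at 5 µM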
row,Structure (SMILES),augmentation
1,COc1cc2c(cc1OC)-c1cc(OCc3cccnc3)nc(=O)n1CC2,inactive
2,Cn1c(=O)cc(SCC(=O)NCc2cccnc2)c2ccccc21,inactive
3,CC(=O)c1ccccc1Oc1nc(CN2CCOCC2)nc2scc(-c3cccs3)c12,inactive
4,CCCC(=O)Nc1cc(C)c2c(=O)oc3ccccc3c2n1,inactive
5,CC(O)c1nc2ccccc2n1C1CCCCC1 (stereo not drawn),inactive
6,Cc1cc(OCC(O)CN2CCN(CCO)CC2)ccc1C(C)C (stereo not drawn),inactive
7,COc1ccc(N2CCN(CCNS(=O)(=O)c3cccc4nsnc34)CC2)cc1,inactive
8,Cc1ccc(NC(=O)CSc2nnc(NC(=O)CN3CCOCC3)s2)cc1,inactive
9,Cc1c(Cl)cccc1N1C(=O)c2ccccc2C1=O,inactive
10,CCCCC(NS(=O)(=O)c1ccc(OC)cc1)C(=O)O (stereo not drawn),66.3% (active)
11,O=C1CCCN1Cc1ncnn1-c1ccccc1,inactive
12,O=C(CSc1nnc2ccccn12)NCCN1C(=O)CSC1=O,inactive
13,CCCCn1c(SCc2cccnc2)nc2c1c(=O)n(C)c(=O)n2C,inactive
14,CCOC(=O)C1C2C=CC3(CN(Cc4ccco4)C(=O)C13)O2 (stereo not drawn),inactive
15,COc1ccc(C(=O)CN2C3=NCCCN3c3ccccc32)cc1OC,71.2% (active)
16,CCCCSc1nnc([C@H](C)NC(=O)OC(C)(C)C)o1,inactive
17,O=C(CN1CCN(Cc2ccc(F)cc2Cl)C1=O)NCCCN1CCOCC1,inactive
18,CCc1nnc(NC(=O)c2ccc(S(=O)(=O)NCC(C)C)cc2)s1,inactive
19,O=C(OC1CCOC1=O)c1ccc2ccccc2n1 (stereo not drawn),inactive
20,O=C(Nc1nc(-c2ccc(S(=O)(=O)N3CCCCCC3)cc2)cs1)c1cccs1,inactive
21,Cc1ccc(NC(=O)CSc2nnc(CSc3nc(C)cc(C)n3)n2Cc2ccco2)c(C)c1,inactive
22,O=C(c1ccc(S(=O)(=O)N2CCOCC2)cc1)N(c1ccc(F)cc1)C1C=CS(=O)(=O)C1 (stereo not drawn),inactive

row,Structure (SMILES),augmentation
1,CC(=O)Nc1ccc(Cl)cc1C(=O)O,inactive
2,CCOc1cc(C2NC(=O)N(C)C(C)=C2C(=O)OC)cc(Br)c1O (stereo not drawn),inactive
3,CCOc1ccccc1C(=O)NC(C)c1ccc2c(c1)OCO2 (stereo not drawn),inactive
4,COc1cccc(CNC(=O)C2CCN(S(=O)(=O)c3ccc(F)cc3)CC2)c1,inactive
5,CC(=O)c1cccc(NC(=O)N2C3CCC2CC(O)(c2cccnc2)C3)c1 (stereo not drawn),inactive
6,O=C(O)c1ccc2c3c(ncnc13)-c1ccccc1C2=O,inactive
7,CCc1ccccc1NC(=O)C(CC)Sc1nc2cc3c(cc2c(=O)n1Cc1ccco1)OCO3 (stereo not drawn),inactive
8,c1ccc2nc(-c3nc4ccccc4[nH]3)ccc2c1,inactive
9,COc1ccccc1C1CC(c2ccc(C)cc2)Nc2ncnn21 (stereo not drawn),inactive
10,O=C1c2ccccc2C(Nc2ccc3nc(-c4cccnc4)[nH]c3c2)N1Cc1ccco1 (stereo not drawn),inactive
11,O=C(NC1CCCCCC1)c1cc(S(=O)(=O)N2CCC3(CC2)OCCO3)ccc1F,inactive
12,Cc1cccc(CCNC(=O)C2CCCN(S(=O)(=O)c3cnc[nH]3)C2)c1 (stereo not drawn),inactive
13,Cc1ccc(Br)cc1S(=O)(=O)N1CCN(c2ccccc2)CC1,inactive
14,O=c1cc(C(F)F)oc2c1ccc1ccccc12,97% (active)
15,CCOc1ccc(NC(=O)CCN2CCN(c3ccccc3)CC2)cc1,inactive
16,COc1ccc(CN2C(=O)c3ccccc3C2C(=O)NC2CCCC2)c(OC)c1 (stereo not drawn),inactive
17,COc1cccc(NC(=O)N2CCN(c3cccc(C)c3C)CC2)c1,100% (active)
18,CCCCOc1ccc(CSc2n[nH]c(C)n2)cc1,inactive
19,O=C(C1CC1)N1CCc2cc(Br)cc(S(=O)(=O)N3CCOCC3)c21,inactive
20,c1cncc(-c2nc3c4ccccc4nc(N4CCC(N5CCCCC5)CC4)n3n2)c1,inactive
21,CC(C)NC(=O)CSc1nc2ccccc2n1-c1ccccc1,inactive
